# Source: PubChem BioAssay (NCATS)
# Results filed as inconclusive are left out. Where a call stands in place of a potency, no number is given. Values without a mark were called inactive. The source made the active and inactive calls. The call rests on the fitted dose curve; in most records, active means well fitted inhibition curve with a large enough effect; inconclusive means small, poorly fitted or top-dose-only effect; inactive means flat fitted curve, though single readings scatter.
# Molecular target: Calcium and integrin-binding protein 1 (Homo sapiens) (UniProt Q99828)
# Sequence (Q99828 whole entry, looked up): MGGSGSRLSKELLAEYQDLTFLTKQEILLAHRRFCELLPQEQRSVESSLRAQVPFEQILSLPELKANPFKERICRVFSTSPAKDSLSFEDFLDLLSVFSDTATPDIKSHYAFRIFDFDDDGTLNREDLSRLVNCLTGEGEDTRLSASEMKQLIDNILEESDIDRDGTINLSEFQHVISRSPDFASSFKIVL
# Assay: Primary qHTS for Identification of Calcium Integrin Binding Protein 1 (CIB1) Competitor (AID 1508620); further: top concentration of the series differs between compounds
# Details: CIB1-GST / FITC-alphaIIb peptide fluorescence polarization; series mostly up to 114 µM
# Outline: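 Fluorescence polarization competition: GST-tagged CIB1 (1 uM final) preincubated with compound 15 min at room temperature, then FITC-labelled alphaIIb peptide (100 nM final) added. After 15 min at room temperature, polarization read at Ex 480/Em 540.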
Compound,Potency,"activity change, negative = inhibition"
C=C1C(=O)OC2/C=C(\CO)CC/C=C(\C=O)CC(OC(=O)CC(C)C)C12 (centres undefined),inactive,
NCCCNc1ccc(Nc2nccc(Nc3cc(C4CC4)[nH]n3)n2)cc1,inactive,
O=C(OC1C=C(CO)C2C(OC3OC(CO)C(O)C(O)C3O)OC=CC12)c1ccc(O)cc1 (centres undefined),inactive,
CC[C@]1(O)CC2CN(CCc3c([nH]c4ccccc34)[C@@](C(=O)OC)(c3cc4c(cc3OC)N(C=O)[C@H]3[C@@](O)(C(=O)OC)[C@H](OC(C)=O)[C@]5(CC)C=CCN6CC[C@]43[C@@H]65)C2)C1 (some centres undefined),inactive,
O=C1NC(Cc2ccccc2)C(=O)N2CCCC12 (centres undefined),inactive,
CC(C)CCC(=O)CC1c2ccccc2C(=O)N1c1ccc2ccc(Cl)nc2n1 (centres undefined),inactive,
C/C=C/C=C/C=C/C(=O)OC1C=C(C=O)C(O)(C(=O)O)C2(C)CCCC(C)(C)C12 (centres undefined),inactive,
C[C@@H]1O[C@@H](O[C@H]2[C@H](O)[C@@H](O)[C@H](OC[C@H]3O[C@@H](OC(=O)[C@]45CCC(C)(C)C[C@H]4C4=CCC6[C@@]7(C)CC[C@H](O[C@@H]8OC[C@H](O)[C@H](O[C@@H]9O[C@H](CO)[C@@H](O)[C@H](O)[C@H]9O)[C@H]8O)[C@@](C)(CO)C7CC[C@@]6(C)[C@]4(C)CC5)[C@H](O)[C@@H](O)[C@@H]3O)O[C@@H]2CO)[C@H](O)[C@H](O)[C@H]1O (some centres undefined),,1.27% [at 12.4 µM]
COc1ccc([C@H]2CNC(=O)C2)cc1OC1CCCC1,inactive,
